Source: PubChem
Shown are actives, neighbours in structure and some others; about 3.3% of the full set was active somewhere.
PHOSPHO1 inh: PubChem AID 1565; recombinant PHOSPHO1, absorbance phosphatase assay; 290,000 tested, 1.1% active; inhibition, % at 13.3 µM; in the data active = inhibition above about 60%
Target sequence (Q8TCT1 whole entry, looked up): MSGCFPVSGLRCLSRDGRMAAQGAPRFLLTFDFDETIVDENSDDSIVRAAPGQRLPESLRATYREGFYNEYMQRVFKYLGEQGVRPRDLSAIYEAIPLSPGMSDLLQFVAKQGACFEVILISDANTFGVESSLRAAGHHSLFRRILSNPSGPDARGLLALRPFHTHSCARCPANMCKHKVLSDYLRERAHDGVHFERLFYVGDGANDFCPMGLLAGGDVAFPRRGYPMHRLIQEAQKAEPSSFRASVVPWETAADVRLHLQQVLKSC
Calb FLC: C. albicans growth inhibition with fluconazole, primary screen, CaCi-2 strain, Alamar Blue fluorescence; C. albicans CaCi-2 (fluconazole-resistant clinical isolate) + fluconazole, 48 h; growth inhibition, % (test concentration not listed); 300,000 tested, 0.57% active; AID 1979, 2009;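 active = growth inhibition above about 58% in most replicates, limit read from the data, passing the limit was not always enough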;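 note: all wells also contain fluconazole at 8 µg/ml as a sub-toxic cotreatment; 0% = median of DMSO wells and 100% = median of geldanamycin control wells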
Efflux pump mplx: inhibitors of Candida efflux pumps in yeast, primary screen, S. cerevisiae, Nile Red, multiplex. AID 485275, 2010. S. cerevisiae Candida pump triplex. 330,000 tested, 0.44% active. inhibition, % at 10 µM;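 active = plate passing quality check with inhibition over a set limit, or well fluorescence over plate mean plus 4 SD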;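 note: Nile Red retained in pooled yeast measured as flow cytometry median fluorescence; 0% = buffer negative control and 100% = Enniatin B positive control; higher means more Nile Red kept so more efflux inhibition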
Cl transport mod: KCC2 cotransporter modulators, thallium flux, primary screen, cell-based, HEK293 KCC2, FluoZin-2 fluorescence, MLSMR; B-score of Tl+ flux slope (higher = more flux/activation; lower = inhibition) at 10 µM; 190,000 tested, 2.2% active; KCC2 cells, thallium flux FluoZin-2 fluorescence; Solute carrier family 12 member 5 (Homo sapiens), Q9H2X9;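 active = thallium flux slope and its plate-corrected score both differing from the plate sample mean at a set confidence after two filtering rounds, in either direction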;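 note: slope of fluorescence scaled to starting intensity during 10 to 20 s after thallium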
H9c2 protect: cardioprotection against H2O2-induced cell death, primary screen, uHTS, H9c2 cells, ATPLite luminescence | 360,000 tested, 0.63% active | AID 588492, 2011 | protection from H2O2 cell death, % at 20 µM | H9c2 cardiomyocytes, H2O2 injury protection, 2 h;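 active = compounds giving at least 50% protection of heart cells from peroxide-induced death in the single-dose screen, raw or plate-pattern-corrected value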;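 note: 0% = DMSO wells with peroxide and 100% = DMSO wells without peroxide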
Cmpd fluor yeast: compound fluorescence in yeast efflux pump counter-screen. S. cerevisiae AD/pABC3, flow cytometry. fluorescence ratio to DMSO, % at 10 µM. 1,700 tested, 4% active. shares compounds with Efflux pump mplx;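 active = fluorescence ratio to DMSO above its plate's cutoff, the plate mean ratio plus 5 SD, cut at about 210% in these data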;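 note: unstained yeast with no Nile Red so the signal is compound autofluorescence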
CaMdr1 efflux inh: inhibitors of Candida albicans Mdr1 efflux, confirmation, flow cytometry, singleplex, Cherry Pick1 set; shares compounds with Efflux pump mplx; S. cerevisiae AD/CaMDR1, Nile Red efflux; inhibition, % at 10 µM; 1,700 tested, 1% active; AID 588518, 2011; in the data active = inhibition above about 26%;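 note: 0% = DMSO vehicle and 100% = reference inhibitor; higher means more Nile Red retained so more efflux inhibition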
Cdr2 pump inh: inhibitors of Candida albicans Cdr2 efflux pump, confirmation, S. cerevisiae AD/CaCDR2, flow cytometry, cherry pick 1, singleplex; shares compounds with Efflux pump mplx; Nile Red retention; Nile Red retention ratio vs DMSO, % at 10 µM; 1,700 tested, 4% active; AID 588520, 2011; in the data active = Nile Red retention ratio vs DMSO above about 190%;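 note: higher ratio means more blocking of Cdr2 efflux of the dye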
CaCdr1 efflux inh: inhibitors of Candida albicans Cdr1 efflux pump, confirmation, S. cerevisiae AD/CaCDR1, flow cytometry, cherry pick 1, singleplex | 1,700 tested, 1% active | Nile Red efflux | inhibition, % at 10 µM | shares compounds with Efflux pump mplx | AID 588522, 2011;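 active = inhibition above the screen-wide mean plus twice its standard deviation, cut at about 32% in these data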
* hit, by the source's call; . = not tested or not shown.

SMILES | PHOSPHO1 inh | Calb FLC | Efflux pump mplx | Cl transport mod | H9c2 protect | Cmpd fluor yeast | CaMdr1 efflux inh | Cdr2 pump inh | CaCdr1 efflux inh
COc1ccc(NC(=O)COc2nsnc2N2CCCCC2)cc1 | 11.0 | -5.7 | 9.0* | 0.204 | -5.5 | 106.7 | 0.1 | 112.4 | 0.3
O=C(CN1CCCCCC1)Nc1ccccc1OC(F)F | 8.0 | -2.5 | 0.3 | . | -6.9 | . | . | . | .
CCOC(=O)c1ccc(-c2c(C)cc3oc(=O)cc(-c4ccccc4)c3c2C)cc1 | . | . | 0.2 | . | -7.6 | . | . | . | .
Cc1ccc(S(=O)(=O)/N=C2/NC(=O)/C(=C/c3ccc(Br)o3)S2)cc1 | 20.8 | 8.8 | 0.3 | 0.759 | -4.3 | . | . | . | .
CCN(CC)C(=O)Cn1c(C)c(/C=C/c2cc[n+](C)cc2)c2ccccc21 | -2.0 | -5.0 | 0.4 | . | -2.1 | 365.4* | 0.5 | 120.5 | 0.2
N/C(=N\OC(=O)Cc1cccs1)c1ccc(Cl)cc1 | 41.6 | -14.1 | 0.0 | -0.867 | -6.5 | 105.0 | -0.3 | 97.2 | 0.0
CCCCCCCCCCCCCCCC[N+](C)(C)CCN(Cc1ccc(OC)cc1)c1ncccn1 | . | . | 2.4* | . | -47.2 | 101.5 | 0.1 | 144.1 | 0.0
COc1ccc2oc(C(=O)N3CCCc4ccccc43)c(C)c2c1 | . | 5.7 | -0.1 | . | -7.1 | . | . | . | .
Cc1ccccc1C(=O)NNS(=O)(=O)c1ccc(F)cc1 | . | . | . | . | -2.1 | . | . | . | .
Cc1ccc(Cn2c(SC3CCOC3=O)nc3ccccc3c2=O)cc1 (centres undefined) | -4.0 | -0.6 | 0.0 | -0.51 | 21.4 | . | . | . | .
COc1ccc(CNC(=O)c2cc3c(s2)CN(Cc2ccccc2)C3)cc1 | -25.8 | 8.7 | 0.5* | -1.33 | -1.6 | 98.9 | -0.5 | 100.1 | 0.0
CCOc1ccc(NC(=O)N2CCC(n3c(=O)[nH]c4ccccc43)CC2)cc1 | -3.3 | -2.5 | 0.8* | 0.277 | 4.0 | 91.9 | -0.1 | 99.6 | -0.1
COCCn1nnnc1C(C(C)C)N(Cc1ccccc1)Cc1cc2cc(OC)ccc2[nH]c1=O (centres undefined) | -3.0 | . | . | 1.13 | 41.7 | . | . | . | .
CC1CCN(C(=S)Nc2ccc(F)cc2)CC1 | -2.8 | -7.4 | 0.0 | -0.209 | 3.6 | . | . | . | .
COc1cc(NC(=O)CN2CCN(CC(=O)Nc3ccccc3OC)CC2)cc(OC)c1 | 23.9 | 1.6 | -0.3 | . | 1.5 | . | . | . | .
CCOc1cc(C(C(=O)NCC2CCCO2)N(C(=O)Cn2nnc3ccccc32)c2ccc(OC)c(OC)c2)ccc1O (centres undefined) | 10.8 | 4.5 | -0.1 | . | -0.5 | . | . | . | .
CC(C)n1cc(/C=C/c2cc[n+](C)cc2)c2ccccc21 | -153.0 | 87.1* | . | . | -16.0 | 472.1* | 1.2 | 95.4 | 0.5
O=C(OCC(=O)c1ccccc1Cl)c1cnccn1 | 16.5 | 1.7 | 13.9* | 0.272 | 11.1 | 100.0 | -0.1 | 114.4 | -0.1
O=C1NC(=S)S/C1=C\c1ccc(SCc2ccccc2)o1 | -1.8 | . | 4.5* | 29.1* | -23.1 | 121.1 | 0.3 | 186.6* | 0.2
Cc1csc(NC(=O)c2ccc(Br)s2)n1 | 10.3 | -3.0 | 0.1 | . | -14.4 | . | . | . | .
CC(=O)NCCC1CCN(C(=O)c2cc(COc3ccc(C)nc3)on2)CC1 | 29.0 | -5.3 | 0.0 | . | -8.2 | . | . | . | .
CCCN(CC(=O)Nc1ccc(F)c(F)c1F)C(=O)Cc1ccc(OC)c(S(=O)(=O)N2CCOCC2)c1 | . | . | . | . | 13.1 | . | . | . | .
